The record followed here is ChEMBL document CHEMBL1157539, “Thousands of chemical starting points for antimalarial lead identification” (Nature, 2010).

Common to all, as to type: functional
In test [1] the test system is Plasmodium falciparum. As to the kind of experiment: GSK_TCMDC: Inhibition of Plasmodium falciparum 3D7 in whole red blood cells, using parasite LDH activity as an index of growth. Test compounds present at 2uM.
Test [2] has as its system Plasmodium falciparum. As to the kind of experiment: GSK_TCMDC: Inhibition of Plasmodium falciparum Dd2 in whole red blood cells, using parasite LDH activity as an index of growth. Test compounds present at 2uM.
For another test, the system named is HepG2. The test can be described thus: GSK_TCMDC: Percent inhibition of human HepG2 cell line. Test compounds present at 10uM.

Consider `Cc1[nH]c(C)c(-c2ccc(-c3ccc(F)cc3)nc2)c(=O)c1Br`, for which the Inhibition is 97% with Plasmodium falciparum [1], 96% in the test with Plasmodium falciparum [2] and 15% in the test on HepG2.
As for `Br.CC1(C)NC(N)=NC(=N)N1OCCCCCOc1ccccc1`, the values for the Inhibition with Plasmodium falciparum [1], in the test with Plasmodium falciparum [2] and with HepG2 were 95%, 97% and 61%, respectively.
With `CCc1ccc(NC(=O)c2ccc(CN3CCCN(Cc4cccs4)CC3)cc2)cc1.O=C(O)C(F)(F)F`, the Inhibition was 87% in the test with Plasmodium falciparum [1], 0% in the test on Plasmodium falciparum [2] and 57% in the test on HepG2.
As for `COc1ccc2nccc([C@@H](O)CN3CCC(NCc4cc5c(cc4F)SCC(=O)N5)CC3)c2n1`, the Inhibition is 96% in the test on Plasmodium falciparum [1], 27% in the test on Plasmodium falciparum [2] and 14% in the test on HepG2.
With `CC1CN(Cc2cccc(F)c2)CCN1c1ccc(NC(=O)c2cccs2)cc1.O=C(O)C(F)(F)F` (stereo not drawn), the Inhibition is 96% in the test on Plasmodium falciparum [1], 96% in the test with Plasmodium falciparum [2] and 0% with HepG2.
For the molecule `COc1cc(CCN(C)Cc2ccc(OC)c(OC)c2)ccc1NC(=O)c1cccc2c(O)c3cccc(F)c3nc12`, the Inhibition is 100% with Plasmodium falciparum [1], 26% with Plasmodium falciparum [2] and 14% in the test on HepG2.
For `O=S(=O)(c1cccc2cccnc12)N1CCN(C2CCCCC2)CC1`, the results for the Inhibition with Plasmodium falciparum [1], in the test with Plasmodium falciparum [2] and with HepG2 were 96%, 10% and 15%, respectively.
In the same order, the values of `Cc1ccc2c(c1)NCC21CCN(C[C@@H](O)C2CCN(c3cc(C#N)ccn3)CC2)CC1C` (stereo partly drawn) are 90%, 79% and 28%.
In the same order, the values of `O=C(O)c1ccc2nc(-c3ccccn3)c(-c3ccccn3)nc2c1` are 97%, 18% and 3%.
In the case of `CCCCOc1ccccc1C(=O)NCc1csc(-c2ccccc2)n1`, the Inhibition was 93% in the test on Plasmodium falciparum [1], 91% in the test on Plasmodium falciparum [2] and 17% with HepG2.
`COc1cccc(CC(=O)NC2CCN(c3ccnc4cc(Cl)ccc34)C2)c1.O=C(O)C(F)(F)F` (stereo not drawn): the Inhibition with Plasmodium falciparum [1] was 100%; with Plasmodium falciparum [2] it was 85%; in the test on HepG2 it was 9%.

For orientation: Inhibition means the change of the read-out against control, counted positive when it falls. A higher Inhibition goes with a strong effect.
